Measurements from PMC7862700, “An all-to-all approach to the identification of sequence-specific readers for epigenetic DNA modifications on cytosine”.

Key:
Assay in all cases: DAPPL (digital affinity profiling via proximity ligation, sequencing); 10 mM Tris-HCl pH 7.5, 50 mM NaCl, 1 mM DTT, 4% glycerol, room temperature, 30 min; GST-TFs on glutathione beads, 16-mer random dsDNA library, 0.1% formaldehyde crosslink after washing; high values mean tight binding
[1] = target: T1, FLI1 (Homo sapiens, UniProt Q01543 1-452); details: protein: recombinant; tags: N-terminal GST; dsDNA, one strand shown
T1 sequence: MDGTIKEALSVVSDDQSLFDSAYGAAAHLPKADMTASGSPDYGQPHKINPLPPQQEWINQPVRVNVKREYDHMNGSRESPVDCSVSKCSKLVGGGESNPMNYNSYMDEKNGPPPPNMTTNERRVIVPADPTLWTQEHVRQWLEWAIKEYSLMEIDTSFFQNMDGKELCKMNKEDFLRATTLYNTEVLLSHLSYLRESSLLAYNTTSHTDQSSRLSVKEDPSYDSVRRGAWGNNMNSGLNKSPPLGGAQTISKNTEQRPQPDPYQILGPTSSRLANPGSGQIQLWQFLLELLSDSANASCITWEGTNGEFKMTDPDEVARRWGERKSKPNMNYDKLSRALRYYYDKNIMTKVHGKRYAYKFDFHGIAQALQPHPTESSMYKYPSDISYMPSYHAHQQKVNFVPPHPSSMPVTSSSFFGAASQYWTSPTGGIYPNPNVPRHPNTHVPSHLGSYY
Outline: (§1)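 Each value of binding signal is a hexamer's read frequency for a factor divided by the same hexamer's frequency in the tag-only sample. Barcoded, bead-captured GST fusions of human transcription factors made in yeast were pooled with that sample and incubated with 200 nmole of a random double-stranded 16-mer DNA library in Tris/NaCl/DTT/glycerol buffer at room temperature for 30 min. Washing, 0.1% formaldehyde crosslinking, proximity ligation, PCR and Illumina NextSeq500 sequencing followed.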

[2] = target: T2, ELK1 (Homo sapiens, UniProt P19419 1-428); details: protein: recombinant; tags: N-terminal GST; dsDNA, one strand shown
T2 sequence: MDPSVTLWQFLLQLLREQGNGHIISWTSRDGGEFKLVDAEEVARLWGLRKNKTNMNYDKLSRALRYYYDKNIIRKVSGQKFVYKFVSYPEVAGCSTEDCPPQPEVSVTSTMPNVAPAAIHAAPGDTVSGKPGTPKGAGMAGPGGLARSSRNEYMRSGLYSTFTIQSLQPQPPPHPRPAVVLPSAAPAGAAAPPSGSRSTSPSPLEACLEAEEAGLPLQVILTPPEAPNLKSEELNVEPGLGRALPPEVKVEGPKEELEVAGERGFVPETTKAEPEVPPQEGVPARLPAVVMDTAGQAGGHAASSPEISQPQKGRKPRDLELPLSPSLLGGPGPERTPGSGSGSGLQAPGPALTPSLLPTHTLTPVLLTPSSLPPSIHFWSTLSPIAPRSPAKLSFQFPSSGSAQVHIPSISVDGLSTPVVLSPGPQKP
Outline: as §1

[3] = target: T3, GABPA (Homo sapiens, UniProt Q06546 1-454); details: protein: recombinant; tags: N-terminal GST; dsDNA, one strand shown
T3 sequence: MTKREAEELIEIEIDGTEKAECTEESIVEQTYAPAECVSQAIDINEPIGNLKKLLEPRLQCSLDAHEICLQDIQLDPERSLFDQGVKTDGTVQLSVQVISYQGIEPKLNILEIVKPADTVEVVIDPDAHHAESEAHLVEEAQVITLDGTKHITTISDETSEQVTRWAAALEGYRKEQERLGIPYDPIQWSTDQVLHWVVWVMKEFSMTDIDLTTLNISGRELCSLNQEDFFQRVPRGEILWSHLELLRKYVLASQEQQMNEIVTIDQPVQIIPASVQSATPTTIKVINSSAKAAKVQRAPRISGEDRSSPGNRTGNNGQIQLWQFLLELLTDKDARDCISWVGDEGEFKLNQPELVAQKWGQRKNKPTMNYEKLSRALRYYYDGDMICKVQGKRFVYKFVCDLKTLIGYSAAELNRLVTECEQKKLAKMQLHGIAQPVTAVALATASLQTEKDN
Outline: as §1

[4] = target: T4, ERG (Homo sapiens, UniProt P11308 1-479); details: protein: recombinant; tags: N-terminal GST; dsDNA, one strand shown
T4 sequence: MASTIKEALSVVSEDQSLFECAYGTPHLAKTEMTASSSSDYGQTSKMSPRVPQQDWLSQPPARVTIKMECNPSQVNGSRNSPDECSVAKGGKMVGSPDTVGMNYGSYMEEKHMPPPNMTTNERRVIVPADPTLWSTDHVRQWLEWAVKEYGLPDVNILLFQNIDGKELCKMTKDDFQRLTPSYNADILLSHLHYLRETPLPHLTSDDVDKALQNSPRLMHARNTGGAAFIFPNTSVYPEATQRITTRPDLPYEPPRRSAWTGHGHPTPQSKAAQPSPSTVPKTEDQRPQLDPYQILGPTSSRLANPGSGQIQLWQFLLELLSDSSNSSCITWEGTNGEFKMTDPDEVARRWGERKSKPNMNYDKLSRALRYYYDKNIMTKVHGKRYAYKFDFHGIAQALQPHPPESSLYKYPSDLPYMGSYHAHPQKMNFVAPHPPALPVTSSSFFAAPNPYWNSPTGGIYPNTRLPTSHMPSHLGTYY
Outline: as §1

[5] = target: ELF1 (Homo sapiens, UniProt P32519 1-619); details: protein: recombinant; tags: N-terminal GST; dsDNA, one strand shown
Outline: as §1

[6] = target: T5, EHF (Homo sapiens, UniProt Q9NZC4 1-300); details: protein: recombinant; tags: N-terminal GST; dsDNA, one strand shown
T5 sequence: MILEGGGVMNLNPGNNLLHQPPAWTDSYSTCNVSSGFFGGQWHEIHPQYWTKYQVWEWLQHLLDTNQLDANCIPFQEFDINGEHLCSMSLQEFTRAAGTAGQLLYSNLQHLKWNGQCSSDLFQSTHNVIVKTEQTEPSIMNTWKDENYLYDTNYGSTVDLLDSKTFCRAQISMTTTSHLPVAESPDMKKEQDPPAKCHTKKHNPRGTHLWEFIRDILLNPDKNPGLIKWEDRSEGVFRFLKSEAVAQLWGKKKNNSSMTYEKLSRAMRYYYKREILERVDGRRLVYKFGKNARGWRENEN
Outline: as §1

[7] = target: SPI1 (Homo sapiens, UniProt P17947 1-270); details: protein: recombinant; tags: N-terminal GST; dsDNA, one strand shown
Outline: as §1

[8] = target: SPIB (Homo sapiens, UniProt Q01892 1-262); details: protein: recombinant; tags: N-terminal GST; dsDNA, one strand shown
Outline: as §1

[9] = target: T6, ELK3 (Homo sapiens, UniProt P41970 1-407); details: protein: recombinant; tags: N-terminal GST; dsDNA, one strand shown
T6 sequence: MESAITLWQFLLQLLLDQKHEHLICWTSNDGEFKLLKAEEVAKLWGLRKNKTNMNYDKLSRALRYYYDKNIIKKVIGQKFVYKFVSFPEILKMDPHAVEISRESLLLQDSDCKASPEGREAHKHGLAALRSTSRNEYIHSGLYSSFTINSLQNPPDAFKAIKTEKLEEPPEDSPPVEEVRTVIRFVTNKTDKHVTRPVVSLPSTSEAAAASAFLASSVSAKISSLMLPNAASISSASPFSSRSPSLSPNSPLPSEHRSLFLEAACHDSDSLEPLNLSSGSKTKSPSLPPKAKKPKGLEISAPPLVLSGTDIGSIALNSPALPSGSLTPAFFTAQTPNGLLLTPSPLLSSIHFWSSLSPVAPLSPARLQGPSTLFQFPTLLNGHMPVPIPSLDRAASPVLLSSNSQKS
Outline: as §1

[10] = target: T7, FEV (Homo sapiens, UniProt Q99581 1-238); details: protein: recombinant; tags: N-terminal GST; dsDNA, one strand shown
T7 sequence: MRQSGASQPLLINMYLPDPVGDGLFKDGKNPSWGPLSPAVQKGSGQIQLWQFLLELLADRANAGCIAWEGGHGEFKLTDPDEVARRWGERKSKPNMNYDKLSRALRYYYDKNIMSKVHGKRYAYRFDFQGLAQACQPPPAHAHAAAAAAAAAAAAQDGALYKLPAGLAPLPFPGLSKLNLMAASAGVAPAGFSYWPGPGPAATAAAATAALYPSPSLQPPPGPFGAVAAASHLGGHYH
Outline: as §1

[11] = target: ETV5 (Homo sapiens, UniProt P41161 1-510); details: protein: recombinant; tags: N-terminal GST; dsDNA, one strand shown
Outline: as §1

[12] = target: HSF1 (Homo sapiens, UniProt Q00613 1-529); details: protein: recombinant; tags: N-terminal GST; chain copies: 3; dsDNA, one strand shown
Outline: as §1

[13] = target: T8, SPIC (Homo sapiens, UniProt Q8N5J4 1-248); details: protein: recombinant; tags: N-terminal GST; dsDNA, one strand shown
T8 sequence: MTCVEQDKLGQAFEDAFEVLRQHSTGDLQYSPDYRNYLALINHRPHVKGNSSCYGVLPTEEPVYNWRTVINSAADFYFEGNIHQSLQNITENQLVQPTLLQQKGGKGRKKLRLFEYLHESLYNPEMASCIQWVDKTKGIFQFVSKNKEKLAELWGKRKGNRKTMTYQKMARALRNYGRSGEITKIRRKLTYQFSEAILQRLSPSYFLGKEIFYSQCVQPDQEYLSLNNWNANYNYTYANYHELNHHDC
Outline: as §1

[14] = target: ELF4 (Homo sapiens, UniProt Q99607 1-663); details: protein: recombinant; tags: N-terminal GST; dsDNA, one strand shown
Outline: as §1

[15] = target: T9, ELK4 (Homo sapiens, UniProt P28324-2 1-405); details: protein: recombinant; tags: N-terminal GST; dsDNA, one strand shown
T9 sequence: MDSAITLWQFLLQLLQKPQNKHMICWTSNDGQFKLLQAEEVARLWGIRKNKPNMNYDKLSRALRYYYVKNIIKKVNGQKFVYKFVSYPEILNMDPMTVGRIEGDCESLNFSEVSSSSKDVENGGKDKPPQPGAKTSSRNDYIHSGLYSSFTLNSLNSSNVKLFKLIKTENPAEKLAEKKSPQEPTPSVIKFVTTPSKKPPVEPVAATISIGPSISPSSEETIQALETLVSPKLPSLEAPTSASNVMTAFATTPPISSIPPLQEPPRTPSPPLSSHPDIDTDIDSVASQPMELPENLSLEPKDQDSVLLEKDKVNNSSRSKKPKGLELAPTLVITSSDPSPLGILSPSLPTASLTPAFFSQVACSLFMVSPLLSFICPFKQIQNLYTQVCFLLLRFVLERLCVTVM
Outline: as §1

[16] = target: T10, ETV2 (Homo sapiens, UniProt O00321 1-342); details: protein: recombinant; tags: N-terminal GST; dsDNA, one strand shown
T10 sequence: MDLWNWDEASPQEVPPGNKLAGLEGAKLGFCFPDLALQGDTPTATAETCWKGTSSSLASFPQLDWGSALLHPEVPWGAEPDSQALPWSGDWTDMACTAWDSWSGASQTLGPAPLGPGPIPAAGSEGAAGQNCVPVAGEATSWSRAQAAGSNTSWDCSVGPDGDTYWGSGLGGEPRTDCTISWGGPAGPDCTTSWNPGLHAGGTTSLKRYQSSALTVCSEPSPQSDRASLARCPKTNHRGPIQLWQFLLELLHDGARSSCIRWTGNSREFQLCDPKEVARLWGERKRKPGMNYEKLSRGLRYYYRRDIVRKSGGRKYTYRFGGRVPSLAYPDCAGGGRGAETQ
Outline: as §1

[17] = target: T11, ELF3 (Homo sapiens, UniProt P78545 1-371); details: protein: recombinant; tags: N-terminal GST; dsDNA, one strand shown
T11 sequence: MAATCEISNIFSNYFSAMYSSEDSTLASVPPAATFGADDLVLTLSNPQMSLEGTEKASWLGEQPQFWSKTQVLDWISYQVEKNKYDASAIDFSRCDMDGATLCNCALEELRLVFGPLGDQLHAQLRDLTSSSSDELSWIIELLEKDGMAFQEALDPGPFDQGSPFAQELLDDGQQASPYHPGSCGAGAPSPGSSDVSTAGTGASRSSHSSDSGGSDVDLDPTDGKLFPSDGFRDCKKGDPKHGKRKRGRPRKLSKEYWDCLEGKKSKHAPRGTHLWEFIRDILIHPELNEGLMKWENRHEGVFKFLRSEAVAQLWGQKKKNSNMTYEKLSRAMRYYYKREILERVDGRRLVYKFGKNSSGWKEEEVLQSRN
Outline: as §1

[18] = target: CRX (Homo sapiens, UniProt O43186 1-299); details: protein: recombinant; tags: N-terminal GST; dsDNA, one strand shown
Outline: as §1

[19] = target: ETV1 (Homo sapiens, UniProt P50549 1-477); details: protein: recombinant; tags: N-terminal GST; dsDNA, one strand shown
Outline: as §1

Sequence of ELF1 (P32519 whole entry): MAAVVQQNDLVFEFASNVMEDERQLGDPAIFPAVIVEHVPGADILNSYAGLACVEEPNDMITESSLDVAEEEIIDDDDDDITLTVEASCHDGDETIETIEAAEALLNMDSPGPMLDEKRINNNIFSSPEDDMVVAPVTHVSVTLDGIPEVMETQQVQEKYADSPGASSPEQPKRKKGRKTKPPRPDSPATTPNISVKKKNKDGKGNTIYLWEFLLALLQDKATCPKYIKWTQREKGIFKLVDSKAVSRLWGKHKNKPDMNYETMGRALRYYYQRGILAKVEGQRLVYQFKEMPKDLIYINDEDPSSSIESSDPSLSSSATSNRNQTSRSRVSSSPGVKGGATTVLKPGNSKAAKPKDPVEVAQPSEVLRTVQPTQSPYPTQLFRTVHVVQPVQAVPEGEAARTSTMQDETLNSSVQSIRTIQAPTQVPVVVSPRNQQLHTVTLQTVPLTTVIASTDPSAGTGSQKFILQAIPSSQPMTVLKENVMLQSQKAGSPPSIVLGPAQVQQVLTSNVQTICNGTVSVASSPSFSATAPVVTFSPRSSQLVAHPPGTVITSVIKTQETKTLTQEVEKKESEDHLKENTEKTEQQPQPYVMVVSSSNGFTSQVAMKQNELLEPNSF
Sequence of ELF4 (Q99607 whole entry): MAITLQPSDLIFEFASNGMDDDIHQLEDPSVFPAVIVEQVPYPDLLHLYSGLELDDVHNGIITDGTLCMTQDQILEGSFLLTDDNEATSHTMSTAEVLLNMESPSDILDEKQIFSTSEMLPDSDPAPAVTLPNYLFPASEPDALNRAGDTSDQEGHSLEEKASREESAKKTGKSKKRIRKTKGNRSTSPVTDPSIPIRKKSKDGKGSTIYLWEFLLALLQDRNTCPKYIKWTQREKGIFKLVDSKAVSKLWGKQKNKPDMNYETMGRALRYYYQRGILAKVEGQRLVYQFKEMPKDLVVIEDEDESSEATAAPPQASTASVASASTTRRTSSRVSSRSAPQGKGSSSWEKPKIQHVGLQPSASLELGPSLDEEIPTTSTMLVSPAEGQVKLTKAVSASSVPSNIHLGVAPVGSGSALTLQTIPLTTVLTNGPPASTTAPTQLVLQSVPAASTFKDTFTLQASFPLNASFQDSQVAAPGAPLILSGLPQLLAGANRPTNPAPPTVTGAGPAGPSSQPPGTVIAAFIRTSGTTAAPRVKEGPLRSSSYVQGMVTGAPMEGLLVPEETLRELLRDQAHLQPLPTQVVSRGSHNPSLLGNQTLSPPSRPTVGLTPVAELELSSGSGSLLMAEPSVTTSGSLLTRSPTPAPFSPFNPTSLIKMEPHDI
Sequence of ETV5 (P41161 whole entry): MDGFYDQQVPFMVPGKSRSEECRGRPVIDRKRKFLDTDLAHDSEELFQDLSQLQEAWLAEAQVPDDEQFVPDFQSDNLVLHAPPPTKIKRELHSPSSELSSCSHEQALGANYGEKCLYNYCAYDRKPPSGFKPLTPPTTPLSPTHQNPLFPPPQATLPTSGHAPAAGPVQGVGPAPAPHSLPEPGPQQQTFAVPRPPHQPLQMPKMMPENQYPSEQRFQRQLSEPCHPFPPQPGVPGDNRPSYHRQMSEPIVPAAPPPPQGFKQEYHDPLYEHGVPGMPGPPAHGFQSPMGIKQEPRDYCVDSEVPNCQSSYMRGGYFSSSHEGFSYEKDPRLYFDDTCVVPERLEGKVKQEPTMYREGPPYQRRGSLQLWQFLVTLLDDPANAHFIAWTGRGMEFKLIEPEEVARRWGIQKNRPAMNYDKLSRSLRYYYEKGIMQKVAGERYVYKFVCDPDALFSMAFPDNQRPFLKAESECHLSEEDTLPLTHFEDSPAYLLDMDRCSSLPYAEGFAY
Sequence of CRX (O43186 whole entry): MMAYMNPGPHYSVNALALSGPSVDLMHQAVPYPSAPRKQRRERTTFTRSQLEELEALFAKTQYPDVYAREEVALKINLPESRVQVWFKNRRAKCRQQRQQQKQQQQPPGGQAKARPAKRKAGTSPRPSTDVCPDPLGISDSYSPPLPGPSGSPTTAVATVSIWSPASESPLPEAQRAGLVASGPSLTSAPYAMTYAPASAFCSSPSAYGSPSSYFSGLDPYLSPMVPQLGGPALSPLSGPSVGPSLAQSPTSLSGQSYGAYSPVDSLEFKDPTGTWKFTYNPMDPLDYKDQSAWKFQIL
Sequence of SPIB (Q01892 whole entry): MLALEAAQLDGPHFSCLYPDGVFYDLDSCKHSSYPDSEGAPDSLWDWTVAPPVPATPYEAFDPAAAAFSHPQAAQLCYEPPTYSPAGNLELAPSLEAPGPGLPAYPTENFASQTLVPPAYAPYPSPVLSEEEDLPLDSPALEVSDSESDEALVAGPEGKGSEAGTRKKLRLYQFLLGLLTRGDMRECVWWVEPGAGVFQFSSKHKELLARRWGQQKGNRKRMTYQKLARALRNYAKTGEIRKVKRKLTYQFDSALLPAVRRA
Sequence of HSF1 (Q00613 whole entry): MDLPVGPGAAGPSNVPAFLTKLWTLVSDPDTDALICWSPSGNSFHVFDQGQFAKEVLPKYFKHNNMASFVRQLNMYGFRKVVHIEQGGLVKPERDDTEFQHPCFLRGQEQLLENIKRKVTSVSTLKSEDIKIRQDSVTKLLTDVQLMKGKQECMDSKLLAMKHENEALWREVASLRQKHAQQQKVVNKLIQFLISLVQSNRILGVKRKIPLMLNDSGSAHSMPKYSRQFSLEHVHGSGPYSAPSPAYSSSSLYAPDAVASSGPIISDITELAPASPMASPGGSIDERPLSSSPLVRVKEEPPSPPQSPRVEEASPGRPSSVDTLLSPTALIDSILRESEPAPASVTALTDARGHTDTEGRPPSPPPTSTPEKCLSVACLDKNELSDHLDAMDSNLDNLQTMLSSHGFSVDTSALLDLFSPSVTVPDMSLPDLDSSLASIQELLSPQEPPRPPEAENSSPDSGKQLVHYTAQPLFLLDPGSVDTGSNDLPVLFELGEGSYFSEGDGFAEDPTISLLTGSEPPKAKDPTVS
Sequence of ETV1 (P50549 whole entry): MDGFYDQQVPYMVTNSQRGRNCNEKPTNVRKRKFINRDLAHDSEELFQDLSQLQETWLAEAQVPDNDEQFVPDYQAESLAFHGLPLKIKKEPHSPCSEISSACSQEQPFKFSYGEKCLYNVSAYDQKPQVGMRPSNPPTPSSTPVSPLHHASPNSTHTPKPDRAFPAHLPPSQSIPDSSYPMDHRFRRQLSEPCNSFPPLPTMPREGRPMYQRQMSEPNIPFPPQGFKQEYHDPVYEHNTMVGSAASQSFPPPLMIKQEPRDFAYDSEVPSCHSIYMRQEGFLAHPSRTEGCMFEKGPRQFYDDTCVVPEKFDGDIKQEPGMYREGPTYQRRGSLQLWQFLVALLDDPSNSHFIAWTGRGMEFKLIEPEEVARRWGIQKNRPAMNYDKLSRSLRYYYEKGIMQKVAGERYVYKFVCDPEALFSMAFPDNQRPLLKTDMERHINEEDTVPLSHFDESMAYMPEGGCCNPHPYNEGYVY

## TACTTT
[1]
  binding signal: 1.32 fold enrichment (6-mer frequency, TF over GST control)
[2]
  binding signal: 1.48 fold enrichment (6-mer frequency, TF over GST control)
[3]
  binding signal: 1.41 fold enrichment (6-mer frequency, TF over GST control)
[4]
  binding signal: 1.29 fold enrichment (6-mer frequency, TF over GST control)
[5]
  binding signal: 1.34 fold enrichment (6-mer frequency, TF over GST control)
[6]
  binding signal: 1.39 fold enrichment (6-mer frequency, TF over GST control)
[7]
  binding signal: 1.25 fold enrichment (6-mer frequency, TF over GST control)
[8]
  binding signal: 1.36 fold enrichment (6-mer frequency, TF over GST control)
[9]
  binding signal: 1.11 fold enrichment (6-mer frequency, TF over GST control)
[10]
  binding signal: 1.33 fold enrichment (6-mer frequency, TF over GST control)
[11]
  binding signal: 1.38 fold enrichment (6-mer frequency, TF over GST control)
[12]
  binding signal: 1.44 fold enrichment (6-mer frequency, TF over GST control)
[13]
  binding signal: 1.26 fold enrichment (6-mer frequency, TF over GST control)
[14]
  binding signal: 1.43 fold enrichment (6-mer frequency, TF over GST control)
[15]
  binding signal: 1.4 fold enrichment (6-mer frequency, TF over GST control)
[16]
  binding signal: 1.33 fold enrichment (6-mer frequency, TF over GST control)
[17]
  binding signal: 1.73 fold enrichment (6-mer frequency, TF over GST control)
[18]
  binding signal: 1.71 fold enrichment (6-mer frequency, TF over GST control)
[19]
  binding signal: 1.39 fold enrichment (6-mer frequency, TF over GST control)
